Compounds with a hit are over-represented: about 7.5% of the library has one in this group of screens.
FBPA Giardia inh: blocks Giardia fructose-bisphosphate aldolase activity; A8B2U2; purified Giardia FBPA; Potency, µM (top dose mostly 59.6 µM), actives largely listed as inhibitors; actives 0.71% (n = 290,000); AID 2451; further: nearly all actives have a fitted effect of over 55% in size
Target sequence (A8B2U2 whole entry, looked up): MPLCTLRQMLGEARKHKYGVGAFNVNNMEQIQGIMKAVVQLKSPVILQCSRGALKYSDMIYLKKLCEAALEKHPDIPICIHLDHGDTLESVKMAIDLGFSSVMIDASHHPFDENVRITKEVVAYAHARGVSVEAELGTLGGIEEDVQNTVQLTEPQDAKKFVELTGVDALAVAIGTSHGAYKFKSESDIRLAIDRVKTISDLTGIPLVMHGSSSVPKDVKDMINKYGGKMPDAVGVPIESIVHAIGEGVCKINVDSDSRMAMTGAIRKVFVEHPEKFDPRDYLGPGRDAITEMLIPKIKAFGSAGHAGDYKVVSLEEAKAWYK
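Giardia FBPA (40 nM reagent) was preincubated 10 min at RT with compound (up to 57.5 uM final), then substrate plus GAPDH/TPI/NAD/arsenate coupling system with diaphorase/resazurin was added; resorufin fluorescence (525/598 nm) was read after 20 min.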
HCMV antiviral: human cytomegalovirus inhibition | HFF cells, HCMV-luciferase reporter, 72 h; hits give low values | activity change, negative = inhibition, % at 57.5 µM | actives 4.5% (n = 410,000); in the data active means activity change below about -60%; inconclusive means no clear call, values can overlap the other calls; inactive means above about -39%
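Human foreskin fibroblasts infected with luciferase-reporter HCMV at MOI 1 PFU/cell, compounds at two doses. Luciferase measured 72 h post infection; normalized to buffer-only basal and Salinomycin (10uM) controls.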
VACV mCherry inh: vaccinia inhibition (mCherry reporter) | Vaccinia virus mCherry reporter infection, fluorescence | Potency, µM (top dose mostly 36.5 µM), usual class: inhibitors | actives 0.63% (n = 310,000) | AID 720579; calls by dose curve; tested in A549 cells; further: nearly all actives have a fitted effect of over 35% in size
HCV inhibitor: blocks hepatitis C virus; Huh7.5.1 HCVcc-Cre infection, luciferase reporter, 44 h; Potency, µM (highest dose often 41.8 µM), usual class: inhibitors; actives 3.4% (n = 340,000); AID 651820
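Reporter virus HCVcc-Cre (~0.5 moi) infects cells exposed to compound; seeding density 1,000 cells/well with 4 h settling beforehand. Luminescence, 15 sec read, taken 44 h post-infection following a 15 min RT substrate incubation.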
FMDV inh: blocks foot and mouth disease virus | FMDV antiviral cell-based qHTS | Potency, µM (doses to about 57.9 µM), usual class: inhibitors | actives 1.2% (n = 410,000) | AID 1159524; calls by dose curve; tested in HEK293T cells; further: read-out not given here; nearly all actives have a fitted effect of over 45% in size
Vaccinia Venus: inhibitors of vaccinia virus (Venus reporter); Vaccinia virus Venus reporter expression, fluorescence; Potency, µM (highest dose often 36.5 µM), most hits filed as inhibitors; actives 0.46% (n = 330,000); AID 720580; calls by dose curve; tested in A549 cells; further: nearly all actives have a fitted effect of over 30% in size
A number is an active result; [ ] = dose if it differs, or a comment. Unless noted, the call rests on the fitted dose curve; in most records, active means well fitted curve in the direction sought with a large enough effect; inconclusive means small, poorly fitted or top-dose-only effect, or another doubt; inactive means no such curve, though single readings can be large; an effect the other way counts as inactive or inconclusive.

`Cc1ccc2c(c1)cc1c(=O)n(Cc3cccc(Cl)c3)nc(C)n12` gave HCMV antiviral inactive, VACV mCherry inh inactive, FMDV inh inactive and Vaccinia Venus inactive.
Screening Cc1cc(C(=O)C(C)OC(=O)c2cnccn2)c(C)n1-c1ccccc1 (stereo not given) returned HCMV antiviral inactive, VACV mCherry inh inactive, HCV inhibitor inactive, FMDV inh inactive and Vaccinia Venus inactive.
Screening CCc1nn(C(C)C(=O)Nc2cccc(C)c2C)c(=O)c2cc3occc3n12 (stereo not given) returned FBPA Giardia inh inactive, HCMV antiviral inactive, HCV inhibitor 11.2µM, FMDV inh inactive and Vaccinia Venus inconclusive.
For Cc1nn(-c2ccccc2)c2nc(C3CC3)cc(C(=O)Nc3cccc(F)c3)c12 the results were HCMV antiviral -67, VACV mCherry inh inactive, FMDV inh inconclusive and Vaccinia Venus inactive.
For CC(=O)NCCNc1nc(NC(C)C)nc2cc(-c3ccccc3)sc12 the results were HCMV antiviral inactive, VACV mCherry inh inactive, FMDV inh inactive and Vaccinia Venus inactive.
`Nc1c(Br)cc2c3c(cccc13)-c1ccccc1-2` gave HCMV antiviral inactive, VACV mCherry inh inconclusive, HCV inhibitor 2.8µM, FMDV inh inactive and Vaccinia Venus inactive.
`COc1ccc(-c2cnc3c(NC=O)cc(-c4ccccc4OC)cn23)cc1OC` gave HCMV antiviral -80, VACV mCherry inh inconclusive, FMDV inh inconclusive and Vaccinia Venus inconclusive.
`CCCCc1cc2c(cn1)=C(OC(=O)c1ccc(Cl)nc1)C(C)(OC(=O)CC)C(=O)C=2` (stereo not given) gave FBPA Giardia inh inactive[12.9 µM].
Cc1nccc2c1[nH]c1ccc(Br)cc12 was read as HCMV antiviral inactive, VACV mCherry inh inconclusive, HCV inhibitor 4µM, FMDV inh inactive and Vaccinia Venus inconclusive.
For CCCCN(C)S(=O)(=O)c1ccc(C(=O)N=c2sc3cc(NC(C)=O)ccc3n2C)cc1 the results were FBPA Giardia inh inactive, HCMV antiviral inactive, VACV mCherry inh inactive, HCV inhibitor inactive, FMDV inh inactive and Vaccinia Venus inactive.
For COc1ccc(S(=O)(=O)c2c(SC)nn(CC(=O)Nc3ccc(C)c(Cl)c3)c2N)cc1 the results were HCMV antiviral inactive, VACV mCherry inh inconclusive, FMDV inh inactive and Vaccinia Venus inactive.
Screening COc1ccc([C@@H]2[C@@H]3C(=O)N(C(C)(C)C)C(=O)[C@@H]3[C@]3(C)C(=O)N(c4cccc(Cl)c4)C(=O)N23)cc1 returned HCMV antiviral -71, VACV mCherry inh inactive, HCV inhibitor inactive, FMDV inh inactive and Vaccinia Venus inactive.
CCc1nn(C(C)C(=O)NCCN2CCN(c3cccc(C)c3C)CC2)c(=O)c2cc3occc3n12 (stereo not given) was read as FBPA Giardia inh inactive, HCMV antiviral inactive, HCV inhibitor 1.78µM, FMDV inh 28.2µM and Vaccinia Venus inactive.
Screening COc1ccc(CN2C(=O)C(NC(=O)c3ccccc3C)(C(F)(F)F)N=C2c2ccccc2)cc1 (stereo not given) returned HCMV antiviral -103, VACV mCherry inh inactive, FMDV inh inactive and Vaccinia Venus inactive.
For CC1=CC=CC2=NC(=O)CC(C)(C(=O)N(CC(=O)NC3CCCC3)c3ccc(F)cc3)N12 (stereo not given) the results were HCMV antiviral -82, VACV mCherry inh inactive, HCV inhibitor inactive, FMDV inh inactive and Vaccinia Venus inactive.
CCOC(=O)c1c(C)n(-c2ccc(F)cc2)c2ccc(O)cc12 was read as FBPA Giardia inh inactive, HCV inhibitor 8.9µM and FMDV inh inconclusive.
For CCc1ccccc1NC(=O)CSc1ccsc1[N+](=O)[O-] the results were FBPA Giardia inh inactive, HCMV antiviral -66, VACV mCherry inh inactive, HCV inhibitor inconclusive, FMDV inh inconclusive and Vaccinia Venus inactive.
`O=C(C[n+]1ccn(CCCNP2(=O)C=C(c3ccccc3)OC(c3ccccc3)=C2)c1)c1ccccc1` gave FBPA Giardia inh inactive, HCMV antiviral inconclusive, HCV inhibitor inactive and FMDV inh inactive.
`O=C(NCCc1nnc2n1CCN(Cc1ccc3c(c1)CCO3)CC2)c1ccco1` gave VACV mCherry inh inactive, FMDV inh inactive and Vaccinia Venus inactive.
Screening CCN(CC)CCNC(=O)c1cc(Cl)c(N)cc1OC returned FBPA Giardia inh inactive, HCMV antiviral inactive, VACV mCherry inh inactive, HCV inhibitor inactive[8.37 µM], FMDV inh inactive and Vaccinia Venus inactive.
Screening COCCCn1c(=N)c(C(=O)NCc2cccnc2)cc2c(=O)n3cc(C)ccc3nc21 returned HCMV antiviral inactive, VACV mCherry inh inactive, FMDV inh inactive and Vaccinia Venus inactive.
`NC(=S)N/N=C/c1cccc(/C=N/NC(N)=S)c1` gave FBPA Giardia inh inconclusive, HCMV antiviral inactive, VACV mCherry inh inactive, HCV inhibitor inactive, FMDV inh inactive and Vaccinia Venus inactive.
For CCCCCN(C(=O)CCC(=O)OC(C)C(=O)Nc1ccccc1C)c1c(N)n(CCCC)c(=O)[nH]c1=O (stereo not given) the results were HCMV antiviral inactive, VACV mCherry inh inactive, FMDV inh inactive and Vaccinia Venus inactive.
For CCc1ccc(N(C(=O)c2snc(C(N)=O)c2N)C(C(=O)NCCC(C)C)c2c[nH]c3ccccc23)cc1 (stereo not given) the results were FBPA Giardia inh inactive, HCMV antiviral inactive, HCV inhibitor inactive and FMDV inh inactive.
`Cc1cc(S(=O)(=O)N2CC(=O)N(CCc3ccccc3)C(=O)C2)ccc1F` gave FBPA Giardia inh inactive, HCMV antiviral -89, VACV mCherry inh inactive, HCV inhibitor inactive, FMDV inh inactive and Vaccinia Venus inactive.
Screening O=C(c1cnn2c(C(F)F)cc(-c3ccccc3)nc12)N1CCN(Cc2ccc3c(c2)OCO3)CC1 returned FBPA Giardia inh inactive, HCMV antiviral inactive, VACV mCherry inh inconclusive, HCV inhibitor 11.2µM, FMDV inh 28.2µM and Vaccinia Venus inactive.
`CCOC(=O)c1c(C)n(-c2ccc(OC)cc2)c2ccc(O)c(CN(C)C)c12` gave FBPA Giardia inh inactive, HCMV antiviral inconclusive, VACV mCherry inh inconclusive, HCV inhibitor inconclusive, FMDV inh inconclusive and Vaccinia Venus inactive.
Screening Cc1cc(C)cc(NC(=O)c2cnn(-c3ccccc3)c2C2CCNCC2)c1 returned FBPA Giardia inh inactive, HCMV antiviral -86, VACV mCherry inh inactive, HCV inhibitor inactive, FMDV inh inactive and Vaccinia Venus inactive.
`CCN(CC)CCNc1ncnc2c1sc1nc(N3CCCC3)c3c(c12)CC(C)(C)OC3` gave FBPA Giardia inh inactive, HCMV antiviral inactive, VACV mCherry inh inconclusive, HCV inhibitor 2µM, FMDV inh inconclusive and Vaccinia Venus inconclusive.
COc1cccc(-c2ncn(CCc3ccccc3OC)c2C(C)C)c1 was read as HCMV antiviral -100.9, VACV mCherry inh inactive, FMDV inh 31.6µM and Vaccinia Venus inactive.
For N/C(=N\OC(=O)c1cccc(Cn2cc(C(F)(F)F)ccc2=O)c1)c1ccccc1 the results were FBPA Giardia inh inactive, HCMV antiviral inconclusive, HCV inhibitor inconclusive and FMDV inh inactive.
`CCOC(=O)c1cc(-c2ccccc2)n(CCC(=O)Nc2ccc(Cl)c(C(F)(F)F)c2)c1C` gave HCMV antiviral inactive, VACV mCherry inh inconclusive, FMDV inh 40µM and Vaccinia Venus inconclusive.
For CC(C)=CCC[C@H](C)C[C@@H]1CC2=C(C(=O)OC(C)(C)O2)[C@H](c2ccc(Cl)cc2)O1 the results were HCMV antiviral inactive, VACV mCherry inh inactive, FMDV inh inactive and Vaccinia Venus inactive.
For Cn1cc(-c2cnc3c(NC=O)cc(-c4cccc(C(F)(F)F)c4)cn23)cn1 the results were HCMV antiviral inactive, VACV mCherry inh 10µM, FMDV inh inactive and Vaccinia Venus inconclusive.

Screens deposited in PubChem by National Center for Advancing Translational Sciences (NCATS).
